Values joined by “and” are separate entries in the source; they are usually repeats but may differ in a detail not shown here. Identical values can stand only once. In all, about 5,500 compounds went through this assay and about 2,000 (36%) were called active. Inconclusive results (about 18%) are left out. Cut-off read from the data, not from the text of the source: active = normalized growth mostly below about 0.91 (no sharp cut-off); inconclusive = no clear call, values can overlap the other calls; inactive = mostly above about 0.92. The list shows a part of the results.
Assay: chemical genetic growth profiling, strain panel (AID 1159580);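 note: tested at 20 µM; growth read once vehicle control cultures reached saturation at 30 °C; 1 = growth at the plate median or of vehicle wells; lower values mean less growth of the strain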
Settings: S. cerevisiae deletion strains, growth OD

Measured: normalized growth

COc1cc(/C=C/C(=O)O)ccc1O
inactive: locus YAL021C, strain ccr4, hits give low values 1 | locus YAL026C, strain drs2, hits give low values 1.01 | locus YAL030W, strain snc1, hits give low values 1.01 | locus YBL061C, strain skt5, hits give low values 1.01 | locus YBR009C, strain hhf1, hits give low values 1.02 | locus YBR021W, strain FUR4, hits give low values 1.01 | locus YBR023C, strain chs3, hits give low values 1.01 | locus YBR171W, strain sec66, hits give low values 1.01 | locus YBR229C, strain ROT2, hits give low values 1.01 | locus YBR231C, strain swc5, hits give low values 1.01 | locus YBR279W, strain paf1, hits give low values 1.01 | locus YCL011C, strain gbp2, hits give low values 1.01 | locus YCL016C, strain dcc1, hits give low values 1.01 | locus YCL029C, strain bik1, hits give low values 0.977 | locus YCL061C, strain MRC1, hits give low values 1.02 | locus YCL069W, strain vba3, hits give low values 0.998 | locus YCR088W, strain abp1, hits give low values 1.01 | locus YDL005C, strain med2, hits give low values 1.02 | locus YDL035C, strain GPR1, hits give low values 1.01 | locus YDL040C, strain nat1, hits give low values 1 | locus YDL074C, strain BRE1, hits give low values 1 | locus YDL101C, strain DUN1, hits give low values 1.02 | locus YDL185W, strain tfp1, hits give low values 0.971 | locus YDL192W, strain arf1, hits give low values 0.986 | locus YDR001C, strain nth1, hits give low values 1.01 | locus YDR069C, strain doa4, hits give low values 1.03 | locus YDR101C, strain arx1, hits give low values 0.961 | locus YDR137W, strain rgp1, hits give low values 1.01 | locus YDR150W, strain NUM1, hits give low values 1 | locus YDR159W, strain sac3, hits give low values 0.98 | locus YDR162C, strain NBP2, hits give low values 0.992 | locus YDR195W, strain ref2 0.966 | locus YDR297W, strain sur2, hits give low values 1.01 | locus YDR318W, strain mcm21, hits give low values 0.997 | locus YDR334W, strain swr1, hits give low values 1.01 | locus YDR335W, strain msn5, hits give low values 1.01 | locus YDR388W, hits give low values 0.979 | locus YDR392W, strain spt3, hits give low values 0.985 | locus YDR502C, strain sam2, hits give low values 0.984 | locus YEL003W, strain gim4, hits give low values 1 | locus YEL037C, strain rad23, hits give low values 1.01 | locus YEL061C, strain CIN8 (second series), hits give low values 1.01 | locus YEL061C, strain CIN8, hits give low values 0.972 | locus YER015W, strain faa2, hits give low values 1.01 | locus YER016W, strain bim1, hits give low values 1 | locus YER110C, hits give low values 0.981 | locus YER111C, strain swi4, hits give low values 1.01 | locus YER155C, strain BEM2 (second series), hits give low values 0.999 | locus YER155C, strain BEM2, hits give low values 1 | locus YER167W, strain BCK2, hits give low values 0.973 | locus YFR010W, strain ubp6, hits give low values 1.01 | locus YGL078C, strain dbp3, hits give low values 0.983 | locus YGL086W, strain mad1, hits give low values 0.952 | locus YGL167C, strain pmr1, hits give low values 1.01 | locus YGL173C, strain kem1, hits give low values 1.01 | locus YGL227W, strain vid30, hits give low values 1.01 | locus YGL240W, strain doc1, hits give low values 1.02 | locus YGL248W, strain PDE1, hits give low values 1.02 | locus YGL253W, strain hxk2, hits give low values 0.997 | locus YGR135W, strain pre9, hits give low values 0.995 | locus YGR252W, strain gcn5, hits give low values 1.07 | locus YHR013C, strain ard1, hits give low values 0.996 | locus YHR027C, strain rpn1, hits give low values 1 | locus YHR030C, strain SLT2, hits give low values 0.993 and 1.02 | locus YHR079C, strain IRE1 (second series), hits give low values 0.972 | locus YHR079C, strain IRE1, hits give low values 1.05 | locus YHR094C, strain hxt1, hits give low values 0.966 | locus YHR129C, strain ARP1, hits give low values 1 | locus YHR142W, strain chs7, hits give low values 1.01 | locus YHR200W, strain rpn10, hits give low values 0.989 | locus YIL066C, strain RNR3, hits give low values 1 | locus YIL073C, strain SPO22, hits give low values 0.99 | locus YIL125W, strain kgd1, hits give low values 0.968 | locus YIR030C, strain dcg1, hits give low values 0.983 | locus YJL092W, strain hpr5, hits give low values 1.01 | locus YJL095W, strain BCK1 (second series), hits give low values 1.01 | locus YJL095W, strain BCK1, hits give low values 1.03 and 1 | locus YJL115W, strain asf1, hits give low values 1.01 | locus YJL129C, strain trk1, hits give low values 1.01 | locus YJL134W, strain LCB3, hits give low values 0.999 | locus YJL154C, strain vps35, hits give low values 1 | locus YJL164C, strain tpk1, hits give low values 1 | locus YJL166W, strain qcr8, hits give low values 1.02 | locus YJL168C, strain set2, hits give low values 0.984 | locus YJL187C, strain SWE1 (second series), hits give low values 1.01 | locus YJR043C, strain POL32, hits give low values 1.03 | locus YJR066W, strain TOR1, hits give low values 0.995 | locus YKL009W, strain mrt4, hits give low values 1.01 | locus YKL068W, hits give low values 0.974 | locus YKL085W, strain MDH1 (second series), hits give low values 0.977 | locus YKL085W, strain MDH1, hits give low values 0.977 | locus YKL160W, strain elf1, hits give low values 1.01 | locus YKL190W, strain CNB1, hits give low values 0.995 | locus YKR001C, strain vps1, hits give low values 0.967 | locus YKR026C, strain gcn3, hits give low values 1.02 | locus YKR091W, strain srl3, hits give low values 1.01 | locus YLL001W, strain dnm1, hits give low values 1.01 | locus YLL026W, hits give low values 1.01 | locus YLL041C, strain sdh2, hits give low values 1.01 | locus YLR027C, strain aat2, hits give low values 1.01 | locus YLR039C, strain RIC1, hits give low values 0.99 | locus YLR058C, strain SHM2, hits give low values 1.01 | locus YLR102C, strain apc9, hits give low values 0.98 | locus YLR113W, strain HOG1, hits give low values 0.958 | locus YLR221C, strain rsa3, hits give low values 1.01 | locus YLR258W, strain gsy2, hits give low values 1.01 | locus YLR262C, strain YPT6 (second series), hits give low values 1.01 | locus YLR262C, strain YPT6, hits give low values 1.01 | locus YLR268W, strain sec22, hits give low values 0.967 | locus YLR320W, strain mms22, hits give low values 1 | locus YLR330W, strain CHS5, hits give low values 1.01 | locus YLR342W, strain FKS1 (second series), hits give low values 1.02 | locus YLR342W, strain FKS1, hits give low values 1.02 | locus YLR357W, strain rsc2, hits give low values 1.01 | locus YLR370C, strain arc18, hits give low values 1.02 | locus YLR371W, strain rom2, hits give low values 0.936 | locus YLR384C, strain iki3, hits give low values 1.01 | locus YLR418C, strain cdc73, hits give low values 0.968 | locus YML016C, strain PPZ1, hits give low values 1.01 | locus YML032C, strain rad52, hits give low values 1.01 | locus YML120C, strain ndi1, hits give low values 1 | locus YML124C, strain tub3, hits give low values 0.984 | locus YMR058W, strain fet3, hits give low values 1.02 | locus YMR078C, strain ctf18, hits give low values 0.984 | locus YMR125W, strain sto1, hits give low values 1 | locus YMR129W, hits give low values 1.01 | locus YMR205C, strain PFK2, hits give low values 1.01 | locus YMR223W, strain ubp8, hits give low values 1.01 | locus YMR231W, strain pep5, hits give low values 1.01 | locus YMR263W, strain SAP30, hits give low values 1 | locus YMR307W, strain GAS1, hits give low values 0.99 | locus YNL067W, strain RPL9B, hits give low values 1 | locus YNL071W, strain lat1, hits give low values 1 | locus YNL183C, strain NPR1, hits give low values 1 | locus YNL209W, strain ssb2, hits give low values 1.01 | locus YNL233W, strain BNI4, hits give low values 1.01 | locus YNL248C, strain rpa49, hits give low values 1.01 | locus YNL250W, strain rad50, hits give low values 0.995 | locus YNL271C, strain bni1, hits give low values 1 | locus YNL298W, strain CLA4, hits give low values 0.981 | locus YNL307C, strain MCK1, hits give low values 0.977 | locus YNL322C, strain KRE1 (second series), hits give low values 1.01 | locus YNL322C, strain KRE1, hits give low values 0.999 | locus YNR049C, strain mso1, hits give low values 1.01 | locus YNR052C, strain pop2, hits give low values 0.991 | locus YOL012C, strain htz1 0.646 | locus YOL147C, strain pex11, hits give low values 0.969 | locus YOR001W, strain rrp6, hits give low values 1.06 | locus YOR061W, strain CKA2, hits give low values 1.01 | locus YOR069W, strain VPS5, hits give low values 0.995 | locus YOR070C, strain gyp1, hits give low values 1.01 | locus YOR080W, strain dia2, hits give low values 1.01 | locus YOR083W, strain WHI5, hits give low values 1.02 | locus YOR106W, strain vam3, hits give low values 1.03 | locus YOR136W, strain idh2, hits give low values 0.974 | locus YOR144C, strain elg1, hits give low values 0.977 | locus YOR184W, strain ser1, hits give low values 1.01 | locus YOR231W, strain MKK1, hits give low values 1.03 | locus YOR265W, strain rbl2, hits give low values 1 | locus YOR270C, strain vph1, hits give low values 0.994 | locus YOR290C, strain snf2, hits give low values 1.01 | locus YOR316C, strain cot1, hits give low values 0.981 | locus YPL051W, strain arl3, hits give low values 1.01 | locus YPL078C, strain atp4, hits give low values 1.02 | locus YPL106C, strain sse1, hits give low values 1.01 | locus YPL240C, strain hsp82, hits give low values 1.02 | locus YPL241C, strain CIN2, hits give low values 0.999 | locus YPL256C, strain CLN2, hits give low values 1 | locus YPR119W, strain clb2, hits give low values 0.975 | locus YPR141C, strain kar3, hits give low values 0.975 | locus YPR163C, strain tif3, hits give low values 0.977 | locus YPR167C, strain met16, hits give low values 0.992 | strain wtn01, hits give low values 0.968
